Bioassay records (PubChem BioAssay)
Rows were chosen to be rich in hits. Some 11% of all compounds tested hit in one or more screens of this group.
HCV inhibitor – blocks hepatitis C virus; Huh7.5.1 HCVcc-Cre infection, luciferase reporter, 44 h; Potency, µM (titrated, usually from 41.8 µM), for the others: top-dose activity change, negative = inhibition, actives largely listed as inhibitors; 340,000 tested, 3.4% active; AID 651820
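Seed cells (1,000/well) for 4 h; treat with compound and infect with HCVcc-Cre, moi about 0.5. Incubate 44 h, then detect luciferase activity.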
Pf growth 48h – P. falciparum growth inhibition at 48 hours (one generation); P. falciparum luciferase growth in erythrocytes, 48 h; Potency, µM (titrated, usually from 28.7 µM), for the others: at the highest dose activity change, negative = inhibition, hits mostly inhibitors; 310,000 tested, 5.9% active
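Here the parasites carry a stable luciferase gene and grow inside erythrocytes in Albumax-based RPMI medium with compound for one erythrocytic cycle. Activity is scored as loss of luminescent signal.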
AmpC inh no detg – blocks E. coli AmpC beta-lactamase in detergent-free assay; P00811; AmpC nitrocefin hydrolysis, absorbance 480 nm, 0.0001% Triton; Potency, µM (series often up to 57.1 µM), for inactives: at the top dose activity change, negative = inhibition, usual class: inhibitors; 330,000 tested, 0.52% active; AID 485341;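 also: plate controls were no compound for no effect and no enzyme for full effect; nearly all actives have a fitted effect of over 20% in size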
Target sequence (P00811 whole entry, looked up): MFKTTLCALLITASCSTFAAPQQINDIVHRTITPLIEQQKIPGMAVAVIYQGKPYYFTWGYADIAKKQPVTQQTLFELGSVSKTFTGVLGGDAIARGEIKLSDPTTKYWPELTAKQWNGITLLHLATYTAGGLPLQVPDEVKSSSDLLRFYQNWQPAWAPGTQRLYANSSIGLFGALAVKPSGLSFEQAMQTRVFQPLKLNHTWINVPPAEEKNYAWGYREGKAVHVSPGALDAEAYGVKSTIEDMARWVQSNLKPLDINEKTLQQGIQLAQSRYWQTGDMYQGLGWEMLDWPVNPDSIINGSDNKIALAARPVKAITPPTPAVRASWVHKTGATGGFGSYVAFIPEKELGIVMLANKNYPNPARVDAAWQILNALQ
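20 mM phosphate pH 7.0 + 0.01% (detergent screen) or 0.0001% Triton X-100; 5.3 nM AmpC reagent; cpd preinc 15 min RT; nitrocefin (800 uM stock) to start; A480 q20 s × 4 min; Activity was normalised to no-enzyme and no-compound control wells.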
AMA1-RON2 inh – inhibitors of Plasmodium falciparum AMA1-RON2 interaction. AlphaScreen AMA1-biotinylated RON2 peptide binding. Potency, µM (highest dose often 58.2 µM), for inactives: top-dose activity change, negative = inhibition, hits mostly inhibitors. 360,000 tested, 0.2% active. AID 720542;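 also: 0% = vehicle wells and -100% = peptide control; nearly all actives have a fitted effect of over 45% in size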
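AMA1 (3D7) with his tag at 25 nM final met compounds first, then biotinylated RON2 peptide at 25 nM; detection used donor plus acceptor beads, 10 µg/mL apiece, read by AlphaScreen after 30 min at room temperature.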
Pf growth 96h – inhibits malaria parasite growth, 96 h | AID 504834 | 320,000 tested, 6.9% active | Potency, µM (series often up to 28.7 µM), for the others: at the top dose activity change, negative = inhibition, most hits filed as inhibitors | P. falciparum luciferase reporter growth, 96 h
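Plates of compound plus infected erythrocytes (2% hematocrit, 0.05% parasitemia final) incubate 96 hours, 37 C, 5% CO2. Detection reagent added; reduced luminescence from the parasites' luciferase reporter flags inhibition.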
AmpC detergent – blocks E. coli AmpC beta-lactamase in detergent assay; Potency, µM (doses to about 114 µM), for the others: at the highest dose activity change, negative = inhibition, most hits filed as inhibitors; 370,000 tested, 0.041% active; AmpC hydrolysis of nitrocefin, absorbance 480 nm, 0.01% Triton;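 also: 0% = no-compound wells and -100% = no-enzyme wells; nearly all actives have a fitted effect of over 25% in size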
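20 mM phosphate pH 7.0 + 0.01% (detergent screen) or 0.0001% Triton X-100; 5.3 nM AmpC reagent; cpd preinc 15 min RT; nitrocefin (800 uM stock) to start; A480 q20 s × 4 min; Activity was normalised to no-enzyme and no-compound control wells.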
The depositor's hits bear a star; ? = inconclusive; · = no result given; [ ] = another dose, or the depositor's remark. Calls follow the shape of the dose curve; as a rule, active = well fitted curve in the direction sought with a large enough effect; inconclusive = small, poorly fitted or top-dose-only effect, or another doubt; inactive = no such curve, though single readings can be large; an effect the other way counts as inactive or inconclusive. Unless noted, % is scaled to controls: 0 for no effect and ±100 for the full control effect; potency is read from the fitted curve at half-maximal effect.

SMILES | HCV inhibitor | Pf growth 48h | AmpC inh no detg | AMA1-RON2 inh | Pf growth 96h | AmpC detergent
Cc1ccc(C)c(CSC2=NC(C)(C)Nc3ccccc32)c1 | · | · | · | · | · | -6%
CCOC(=O)C1(CCc2ccccc2)CCN(Cc2ccc(C(=O)OC)cc2)CC1 | -17% | ? | 45% | -2% | -8% | -12%
C=CCn1c(-c2cccs2)nc2nc3ccccc3nc21 | 17% | 19% | -23% | 10% | · | -9%
COCC(=O)N1CCC(Oc2ccc(C(=O)NCc3cnc(C)cn3)cc2)CC1 | 21% | 44% | -13% | 57% | ? | 6%
COc1cc(OC)cc(C(=O)N2CCC(c3ccncc3)CC2)c1 | · | · | · | · | · | 8%
CC1CC(C)CN(C(=O)C(C)N(C)CC(=O)Nc2ccccc2Cl)C1 (centres undefined) | 0% | -28% | 63% | 33% | -39% | -8%
CC(=O)Nc1c(C(=O)Nc2cccc(C)c2)nnn1-c1ccc(C)cc1 | · | · | · | · | · | 20%
COc1ccc(CCNCC2C(Oc3ccc(Cl)cc3)C(=O)N2c2ccccc2C)cc1OC (centres undefined) | ? | ? | 108% | ? | ? | 5%
COc1ccc2c(c1)-c1c(ssc1=S)C(C)(C)N2C(=O)CSC1=NCCS1 | 10µM* | 0% | ? | ? | 0% | 2%
COc1ccccc1Oc1cn[nH]c1-c1ccc(OCC(=O)NN)cc1O | 10% | 8%[0.00184 µM] | -35% | 100% | ? | -2%
CCCCCn1c(=N)n(CC(O)COc2ccccc2OC)c2ccccc21 (centres undefined) | 11µM* | 4.7µM* | 20% | 4% | ? | 2%
CCOc1ccc(-c2nc(N)ncc2-c2ccc(Cl)cc2)c(O)c1 | ? | 10µM* | -34% | -1% | ? | -2%
COc1ccc(-c2nc(N)ncc2-c2csc(C)n2)c(O)c1 | ? | 0% | -11% | 45% | ? | ?
COCCCn1cc(C(=O)c2ccccc2OCC(=O)Nc2cccc(F)c2)cc(C#N)c1=O | -17% | ? | 47% | -9% | ? | 1%
Cc1ccc(-n2c(COc3ccccc3)nnc2SCC(=O)O)cc1 | · | · | · | 0% | · | ·
COc1ccc(NC(=O)CSc2nc3ccc(Nc4nc(N5CCOCC5)nc(N5CCOCC5)n4)cc3s2)cc1 | 10µM* | ? | -49% | 1% | ? | -6%
Cc1cc2cc(C#N)c(NCCNC(=S)NCCCN3CCOCC3)nc2cc1C | ? | 13µM* | 194% | 2% | 223% | -6%
COc1cc(OC)c(S(=O)(=O)Nc2ccccc2N2CCCCC2)cc1NC(C)=O | 0% | 9.3µM* | 23% | -7% | 9.3µM* | -3%
Cc1ccc(Cn2c(CN3CCC(C(=O)NCCc4ccccc4)CC3)cc3ccccc32)cc1 | · | · | · | · | · | 6%
Cc1cccc(NC(=O)c2c(N)sc3c2CCC(C)C3)c1 (centres undefined) | · | · | · | · | · | -2%
COc1ccc(NC(=S)NCCc2ccccc2)c(C)c1 | -7% | ? | -24% | 4% | 15µM* | ?
Cc1onc(-c2c(Cl)cccc2Cl)c1/C(N)=N/OC(=O)C(C)(C)C | 8% | 12µM* | -21% | 7% | 8.3µM* | -9%
COc1cccc(CNC(=O)c2ccc(S(=O)(=O)N3CCOCC3)cc2)c1 | 5% | ? | 91% | 12% | -16% | ?
Cc1ccc(Nc2nc(N)nc(CCl)n2)cc1 | -81% | ? | -27% | 16% | ? | 5%
CN(C)c1cccc(C(=O)N(Cc2ccccc2)Cc2ccccc2)c1 | -26% | -12% | -1% | ? | 10µM* | -20%
SMILES | HCV inhibitor | Pf growth 48h | AmpC inh no detg | AMA1-RON2 inh | Pf growth 96h | AmpC detergent
O=[N+]([O-])c1ccc([As](=O)(O)O)cc1 | · | 3µM* | · | · | 1.7µM* | ·
O=C(Nc1ccn(-c2ccccc2)n1)c1ccc(S(=O)(=O)N2CCCCCC2)cc1 | ? | 1µM* | -30% | -2% | ? | ?
O=C(O)/C=C/C(=O)Nc1ccc(C2(c3ccc(NC(=O)/C=C/C(=O)O)cc3)c3ccccc3-c3ccccc32)cc1 | -8% | ? | 13µM* | -18% | 28% | -9%
COc1ccccc1C(=O)NC1=NC(c2ccc(Br)cc2)CC(=O)N1 (centres undefined) | · | · | · | · | · | 2%
COc1ccc(-c2csc3ncnc(N4CCN(S(=O)(=O)c5ccc(C(C)=O)cc5)CC4)c23)cc1 | ? | 1.7µM* | 32µM* | -5% | 2.3µM* | ?
CC(C)N(C)C1CCN(S(=O)(=O)c2ccc3[nH]c(=O)ccc3c2)CC1 | · | · | · | · | · | 4%
COc1cc2oc(=O)c(CC(=O)NCc3ccc(OC)c(OC)c3)c(C)c2cc1Cl | · | · | · | · | · | 11%
COc1ccc(S(=O)(=O)N2CCC3(CC2)OCCN3S(=O)(=O)c2ccc(OC)cc2)cc1 | -23% | ? | -29% | -13% | 9.3µM* | ?
COc1ccc(-c2noc(CCC(=O)NCCCN3CCN(c4ccccc4F)CC3)n2)cc1 | ? | 0% | 130% | -7% | 1% | 3%
Cc1nc(C)c(-c2csc(Nc3ccc(F)cc3)n2)s1 | 4.5µM* | 95% | -55% | 18% | 22% | ?
COC(=O)c1ccc(OCC2c3cc(OC)c(OC)cc3CCN2C(=O)COc2ccc(Cl)cc2)cc1 (centres undefined) | · | · | · | · | · | -2%
Cc1ccccc1OCC(=O)Nc1cccc(C(=O)OCc2cc(=O)n3c(C)csc3n2)c1 | · | · | · | · | · | -9%
COc1cccc(CNCc2cccc(Br)c2)c1OC | -29% | 5% | -14%[11.4 µM] | -3% | 249% | -14%
COc1cccc(/C=N/Nc2nc(Nc3ccc([N+](=O)[O-])cc3)nc(N3CCCC3)n2)c1O | ? | ? | -20% | 54% | 40% | 0%
CCOc1cc2c3c(c1)C(C)CC(C)(C)N3C(=O)C2=O (centres undefined) | · | ? | -9% | -8% | 0.83µM* | 1%
O=c1c2sccc2n(Cc2cc(=O)n3ccccc3n2)c(=O)n1-c1ccccc1 | 0% | 0% | -18% | 0% | 4.7µM* | -10%
